# In PubChem BioAssay:
# Values joined by “and” are separate entries in the source; they are usually repeats but may differ in a detail not shown here. Equal entries are not always repeated. Active and inactive are the calls of the source. Rule as the data show it, unless noted: active = parasite load remaining mostly below about 12% (no sharp cut-off); inactive = mostly above about 10%.
# Columns and labels:
# [1] = liver-stage malaria parasite growth inhibition, primary screen, cell-based, HepG2, luciferase luminescence, HepG2 viability (AID 624349);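 also: 100% = mean of DMSO negative control wells on the same plate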; conditions: P. berghei liver stage in HepG2, luciferase luminescence, concentration not given here; parasite load remaining: stronger effect = lower value; viability: measured here: HepG2 viability without parasites
# [2] = stimulators of nuclear beta-catenin in C2C12, primary screen, imaging, WNT3A-conditioned medium, mouse C2C12, NPC library (AID 1117326; in the data active = nuclear beta-catenin stimulation mostly above about 4.2%, no sharp cut-off; inactive = mostly below about 10%); conditions: stronger effect = higher value
# [3] = stimulators of insulin release from INS-1E, primary screen, cell-based, 5 mM glucose, NPC library (AID 1117329;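 active = compound raises insulin release from rat beta cells at 5 mM glucose, no numeric limit stated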); conditions: rat INS-1E insulin secretion, at 10 µM, stronger effect = higher value
# [4] = growth inhibition of GSK3B-pretreated HCT116 cells – cell-based, CellTiter-Glo, 0.2 to 20 µM (AID 1117336;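 active = compounds lowering colon cancer cell viability after pretreatment blocking the GSK3B kinase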); conditions: HCT116 viability after GSK3B inhibitor, at 20 µM, stronger effect = higher value
# [5] = inhibition of endothelial tube formation, primary screen, imaging, VEGF stimulated, CD31 staining, tube area, NPC library (AID 1117340;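 active = compound that reduces growth-factor-driven endothelial tube area in a mixed cell culture, no cutoff stated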); conditions: VEGF-stimulated ADSC/ECFC co-culture, at 10 µM, stronger effect = higher value
# [6] = glucagon-like peptide 1 release enhancers, primary assay, NCI-H716 cell line, NPC library (AID 1117341;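 active = compound raises GLP1 secretion from the human gut endocrine cells, with no numeric limit stated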); conditions: NCI-H716 cells, at 10 µM, stronger effect = higher value
# [7] = HCT116 colon cancer cell growth inhibition, primary screen, CellTiter-Glo luminescence, NPC library (AID 1117342;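 active = compounds that lower survival of HCT116 colon cancer cells in the luminescence readout, no numeric limit stated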); conditions: at 20 µM (top of the series)
# [8] = CellTiter-Glo luminescent readout of SW480 viability loss, NPC library primary (AID 1117343;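 active = compounds that lower viability of the colon cancer cells in the luminescence readout, with no numeric limit stated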); conditions: CellTiter-Glo luminescence; at 20 µM (top of the series)
# [9] = decreased DLD-1 cellular survival, CellTiter-Glo luminescent readout, NPC compound collection, primary HTS (AID 1117346;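 active = compounds that lower survival of DLD-1 colon cancer cells in the luminescence readout, no cutoff given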); conditions: DLD-1 viability, CellTiter-Glo luminescence; at 20 µM (top of the series)
# [10] = molecular target: 6-phosphogluconate dehydrogenase, decarboxylating (Homo sapiens) (UniProt P52209); experiment: 6PGD enzyme inhibitors, primary screen, biochemical, human, recombinant enzyme, NADPH absorbance (AID 1159550;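 active = at least 20% inhibition of 6-phosphogluconate dehydrogenase activity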); conditions: recombinant 6PGD, NADPH absorbance 341 nm; at 10 µM; stronger effect = higher value
# Sequence of 6-phosphogluconate dehydrogenase, decarboxylating (Homo sapiens) (P52209 whole entry, looked up): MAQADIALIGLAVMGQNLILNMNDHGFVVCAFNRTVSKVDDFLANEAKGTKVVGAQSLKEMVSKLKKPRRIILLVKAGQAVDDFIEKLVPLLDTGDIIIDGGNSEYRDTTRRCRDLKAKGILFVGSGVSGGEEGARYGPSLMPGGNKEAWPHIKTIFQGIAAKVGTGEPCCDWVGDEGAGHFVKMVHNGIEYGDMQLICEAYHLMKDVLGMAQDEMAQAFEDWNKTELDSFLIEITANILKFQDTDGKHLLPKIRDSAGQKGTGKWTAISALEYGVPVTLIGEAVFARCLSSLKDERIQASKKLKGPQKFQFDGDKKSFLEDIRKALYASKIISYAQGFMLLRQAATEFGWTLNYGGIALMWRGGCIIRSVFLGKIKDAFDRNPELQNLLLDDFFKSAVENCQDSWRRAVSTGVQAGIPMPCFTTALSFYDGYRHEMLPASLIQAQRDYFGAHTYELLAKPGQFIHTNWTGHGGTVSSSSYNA
# [11] = system: Aerobactin synthetase IucA (Klebsiella pneumoniae hvKP1); experiment: Biochemical IucA enzyme inhibition primary screen of the Spectrum library (AID 1346200; call rule not given here;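 also: 100% = wells without compound and 0% = wells lacking enzyme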); conditions: malachite green pyrophosphate, A620, at 8 µM, stronger effect = lower value
# [12] = sensitizers of A549 cells to miR-34 induction, primary screen, imaging, A549 dox-inducible miR-34, nuclei and caspase counts (AID 1347080;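 active = compounds whose cell count with miR-34 switched on is under 0.7 times the count with it off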); conditions: A549 miR-34 inducible, Hoechst nuclei count, 48 h
# [13] = molecular target: NAD(+) hydrolase SARM1 (Homo sapiens) (UniProt Q6SZW1); experiment: SARM1 TIR NADase inhibitors, cell lysate, NAD-Glo luminescence (AID 1508614;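 active = compound whose remaining NAD level is above about 45 nM, limit read from the data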;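 also: higher remaining NAD means stronger inhibition of SARM1 NADase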); conditions: SAM-TIR HEK293T lysate NADase, at 1 µM, stronger effect = higher value
# Sequence of NAD(+) hydrolase SARM1 (Homo sapiens) (Q6SZW1 whole entry, looked up, the tested form may be a part): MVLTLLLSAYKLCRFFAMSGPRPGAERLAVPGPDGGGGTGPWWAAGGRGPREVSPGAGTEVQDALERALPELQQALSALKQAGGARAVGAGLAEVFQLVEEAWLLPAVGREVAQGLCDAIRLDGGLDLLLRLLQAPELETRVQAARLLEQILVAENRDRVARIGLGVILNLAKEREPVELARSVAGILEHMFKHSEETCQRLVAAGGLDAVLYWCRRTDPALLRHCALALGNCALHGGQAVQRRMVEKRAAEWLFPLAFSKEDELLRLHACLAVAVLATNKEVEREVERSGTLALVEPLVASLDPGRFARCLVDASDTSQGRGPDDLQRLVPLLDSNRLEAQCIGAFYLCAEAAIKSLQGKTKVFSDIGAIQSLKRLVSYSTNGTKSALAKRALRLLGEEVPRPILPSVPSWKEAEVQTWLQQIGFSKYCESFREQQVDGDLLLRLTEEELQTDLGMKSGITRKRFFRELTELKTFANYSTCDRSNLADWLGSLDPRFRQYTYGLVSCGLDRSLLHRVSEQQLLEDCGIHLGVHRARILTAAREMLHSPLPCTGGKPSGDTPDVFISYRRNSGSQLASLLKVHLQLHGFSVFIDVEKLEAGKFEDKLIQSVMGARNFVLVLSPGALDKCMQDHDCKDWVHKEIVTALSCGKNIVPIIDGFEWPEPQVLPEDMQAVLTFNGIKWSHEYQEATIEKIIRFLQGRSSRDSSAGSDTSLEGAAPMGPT
# [14] = molecular target: Mitogen-activated protein kinase 7 (Homo sapiens) (UniProt Q13164); experiment: ERK5 transactivation activators in reporter cells, primary screen, cell-based, HTS (AID 1508626;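 active = luciferase signal above three times the same-plate solvent-only control wells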;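 also: luciferase driven by Gal4-ERK5 fusion binding five Gal4 sites before minimal TATA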); conditions: HeLa Gal4-ERK5 transactivation, 18 h, at 5 µM, stronger effect = higher value
# Sequence of Mitogen-activated protein kinase 7 (Homo sapiens) (Q13164 whole entry, looked up, the tested form may be a part): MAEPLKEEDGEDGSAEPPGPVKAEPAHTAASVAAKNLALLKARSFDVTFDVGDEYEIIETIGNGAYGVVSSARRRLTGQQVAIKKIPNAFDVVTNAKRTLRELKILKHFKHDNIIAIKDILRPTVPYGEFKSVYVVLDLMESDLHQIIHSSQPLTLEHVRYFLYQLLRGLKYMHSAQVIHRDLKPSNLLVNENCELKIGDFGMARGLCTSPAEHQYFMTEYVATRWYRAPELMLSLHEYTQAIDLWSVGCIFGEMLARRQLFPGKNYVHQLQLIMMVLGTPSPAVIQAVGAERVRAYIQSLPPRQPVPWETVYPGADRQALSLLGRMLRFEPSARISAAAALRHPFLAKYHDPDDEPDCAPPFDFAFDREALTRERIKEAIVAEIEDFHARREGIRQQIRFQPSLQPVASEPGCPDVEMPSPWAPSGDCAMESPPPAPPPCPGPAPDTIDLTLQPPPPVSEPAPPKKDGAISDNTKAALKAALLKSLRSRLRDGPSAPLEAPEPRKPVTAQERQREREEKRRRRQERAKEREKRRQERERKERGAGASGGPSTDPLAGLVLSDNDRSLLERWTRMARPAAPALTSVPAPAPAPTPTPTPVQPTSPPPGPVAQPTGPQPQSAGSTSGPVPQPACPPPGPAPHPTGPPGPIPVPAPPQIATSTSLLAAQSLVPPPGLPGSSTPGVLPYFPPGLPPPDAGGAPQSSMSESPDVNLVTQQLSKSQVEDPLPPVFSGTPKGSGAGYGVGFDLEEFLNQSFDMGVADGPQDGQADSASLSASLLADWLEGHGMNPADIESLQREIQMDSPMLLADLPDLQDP
# [15] = hESC survival regulators, cell-based (AID 493140; call rule not given here;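 also: cells exposed to compounds for four days before counting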); conditions: human embryonic stem cell survival screen; stronger effect = higher value
# [16] = system: Aerobactin synthetase IucA (Klebsiella pneumoniae, hypervirulent); experiment: IucA enzyme inhibition, biochemical, LOPAC library, absorbance readout (AID 1346212; call rule not given here;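 also: 100% = no compound wells and 0% = no enzyme wells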); conditions: IucA enzyme assay, absorbance (OD) readout; stronger effect = lower value;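 tested at 8 µM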
# [17] = viability rescue of complex I mutant cybrids, primary screen, cell-based, galactose medium, ATP luminescence (AID 1645843;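 active = z-score of at least 1.8 in each of two replicates, scored against plate mean and spread of sample wells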;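 also: positive z means more ATP and so rescue of galactose-driven cybrid death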); conditions: complex I mutant cybrid cells, 72 h, stronger effect = higher value
# [18] = differential killing of epithelial or mesenchymal cells, primary screen, imaging, PC-3E GFP, TEM4-18 mCherry, co-culture (AID 1345086;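 active = compounds killing one labelled cell type while sparing the other, by normalised counts and ratio limits, not self-fluorescent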;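 as to all read-outs here: cells exposed to compound for 72 h before imaging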;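 as to red/green cell ratio (normalised): normalised mesenchymal count divided by normalised epithelial count so high means epithelial killing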); conditions: imaging cell counts, at 1 µM; for red/green cell ratio (normalised): actives lie on both sides
# [19] = survival rescue of mitochondrial mutant cells in low glucose, primary screen, MELAS cybrids, Rieske KO mouse fibroblasts, CellTiter-Glo (AID 1508586;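 active = mean z-score across replicates of 1.96 or higher in either the MELAS or the Rieske mutant cell line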;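 also: z relative to plate mean and SD of compound and empty wells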)
# [20] = measured here: relative caspase fold change +Dox/-Dox
# [21] = measured here: total cells with miR-34 induction, stronger effect = lower value
# [22] = measured here: total cells without miR-34 induction
# [23] = measured here: epithelial PC-3E GFP cell survival
# [24] = measured here: mesenchymal TEM4-18 mCherry cell survival
# [25] = MELAS cybrid survival, CellTiter-Glo 48 h, stronger effect = higher value
# [26] = Rieske KO mouse fibroblast survival, CellTiter-Glo 72 h
compound,measurement,setting,value
CC(=O)[O][Hg][c]1ccccc1,parasite load remaining,[1],3.54% (inactive) and -0.265% (inactive)
same,viability,[1],23.1% and 0.225%
same,nuclear beta-catenin stimulation,[2]; at 10 µM,14.5% (inactive)
same,nuclear beta-catenin stimulation,"[2]; stimulation, at 2 µM",13.2%
same,insulin secretion stimulation,[3],15.9% (inactive)
same,viability decrease,[4],103% (active)
same,tube area decrease,[5],110% (active)
same,GLP1 secretion stimulation,[6],49.8% (active)
same,inhibition of viability,[7],103% (active)
same,viability decrease (inhibition),[8],144% (active)
same,viability decrease (inhibition),[9],105% (active)
same,inhibition,[10],-9.01% (inactive)
same,activity remaining,[11],-6.18% (active)
same,fold change,[12]; stronger effect = lower value,0.775 (inactive)
same,fold change,[12]; [20],1.65
same,cell count,[12]; [21],334
same,cell count,[12]; [22],432
same,remaining NAD,[13],63 nM (active)
same,luciferase signal,[14],32 AU (inactive)
N[C@@H]1C[C@H]1c1ccccc1,survival,[15],34.7 (inactive)
same,parasite load remaining,[1],105% (inactive)
same,viability,[1],90.9%
same,nuclear beta-catenin stimulation,[2]; at 10 µM,1.6% (inactive)
same,nuclear beta-catenin stimulation,"[2]; stimulation, at 2 µM",2.1%
same,insulin secretion stimulation,[3],0.5% (active)
same,viability decrease,[4],-2.2% (inactive)
same,tube area decrease,[5],-22.1% (inactive)
same,GLP1 secretion stimulation,[6],3.6% (inactive)
same,inhibition of viability,[7],19.4% (inactive)
same,viability decrease (inhibition),[8],10% (inactive)
same,viability decrease (inhibition),[9],-5.6% (inactive)
same,inhibition,[10],-7.3% (inactive) and 0.348% (inactive)
same,remaining activity,[16],95.5% (inactive)
same,fold change,"[12]; stronger effect = lower value, cell number ratio, induced over uninduced",0.966 (inactive)
same,fold change,[12]; [20],1.35
same,cell count,[12]; [21],9350
same,cell count,[12]; [22],9680
same,luciferase signal,[14],36 AU (inactive)
same,z-score,[17],0.32 (inactive)
C[C@H]1C(=O)O[C@@H]2CCN3CC=C(COC(=O)[C@](C)(O)[C@]1(C)O)[C@H]23,survival,[15],1.5 (inactive)
same,parasite load remaining,[1],96.1% (inactive) and 65.8% (inactive) and 70.5% (inactive)
same,viability,[1],103% and 66% and 74.5%
same,nuclear beta-catenin stimulation,[2]; at 10 µM,-0.7% (inactive)
same,nuclear beta-catenin stimulation,"[2]; stimulation, at 2 µM",-0.6%
same,insulin secretion stimulation,[3],-0.1% (inactive)
same,viability decrease,[4],-4.9% (inactive)
same,tube area decrease,[5],17.9% (inactive)
same,GLP1 secretion stimulation,[6],-1.4% (inactive)
same,inhibition of viability,[7],-6% (inactive)
same,viability decrease (inhibition),[8],-1.2% (inactive)
same,viability decrease (inhibition),[9],-12.1% (inactive)
same,inhibition,[10],17% (inactive)
same,red/green cell ratio (normalised),[18],1.08 (inactive)
same,normalised cell number,[18]; [23],0.97
same,normalised cell number,[18]; [24],1.05
same,activity remaining,[11],111% (inactive)
same,fold change,[12]; stronger effect = lower value,0.8 (inactive)
same,fold change,[12]; [20],1.54
same,cell count,[12]; [21],8710
same,cell count,[12]; [22],10900
same,luciferase signal,[14],56 AU (inactive)
CC(=O)NC1CCSC1=O (centres undefined),survival,[15],5.75 (inactive)
same,parasite load remaining,[1],132% (inactive)
same,viability,[1],109%
same,nuclear beta-catenin stimulation,[2]; at 10 µM,2.9% (inactive)
same,nuclear beta-catenin stimulation,"[2]; stimulation, at 2 µM",3%
same,insulin secretion stimulation,[3],0.7% (inactive)
same,viability decrease,[4],-1% (inactive)
same,tube area decrease,[5],8% (inactive)
same,GLP1 secretion stimulation,[6],-0.5% (inactive)
same,inhibition of viability,[7],-4.73% (inactive)
same,viability decrease (inhibition),[8],12.1% (inactive)
same,viability decrease (inhibition),[9],-3.7% (inactive)
same,inhibition,[10],18.8% (inactive)
same,red/green cell ratio (normalised),[18],0.96 (inactive)
same,normalised cell number,[18]; [23],1.05
same,normalised cell number,[18]; [24],1.02
same,fold change,[12]; stronger effect = lower value,0.927 (inactive)
same,fold change,[12]; [20],0.928
same,cell count,[12]; [21],7880
same,cell count,[12]; [22],8510
same,z-score,[19]; [25],-0.207 (inactive)
same,z-score,[19]; [26],-0.982
same,remaining NAD,[13],10 nM (inactive)
same,luciferase signal,[14],52 AU (inactive)
CC(C)(C)NCC(O)c1cc(Cl)c(N)c(Cl)c1 (centres undefined),survival,[15],11.5 (inactive)
same,parasite load remaining,[1],72.5% (inactive) and 86% (inactive) and 37.5% (inactive)
same,viability,[1],109% and 74.6% and 102%
same,nuclear beta-catenin stimulation,[2]; at 10 µM,0% (inactive)
same,nuclear beta-catenin stimulation,"[2]; stimulation, at 2 µM",1.4%
same,insulin secretion stimulation,[3],3.8% (inactive)
same,viability decrease,[4],-1.4% (inactive)
same,tube area decrease,[5],13.7% (inactive)
same,GLP1 secretion stimulation,[6],0.6% (inactive)
same,inhibition of viability,[7],24.9% (inactive)
same,viability decrease (inhibition),[8],15.4% (inactive)
same,viability decrease (inhibition),[9],10.4% (inactive)
same,inhibition,[10],-5.11% (inactive)
same,red/green cell ratio (normalised),[18],1.04 (inactive)
same,normalised cell number,[18]; [23],1.05
same,normalised cell number,[18]; [24],1.09
same,activity remaining,[11],115% (inactive)
same,fold change,[12]; stronger effect = lower value,0.844 (inactive) and 0.889 (inactive)
same,fold change,[12]; [20],1.23 and 1.3
same,cell count,[12]; [21],8390 and 9780
same,cell count,[12]; [22],9940 and 11000
same,z-score,[19]; [25],0.503 (inactive) and 0.285 (inactive)
same,z-score,[19]; [26],0.0878 and 0.551
same,remaining NAD,[13],10 nM (inactive)
same,luciferase signal,[14],44 AU (inactive)
same,z-score,[17],0.41 (inactive)
Clc1ccc(CSC(Cn2ccnc2)c2ccc(Cl)cc2Cl)cc1 (centres undefined),survival,[15],7.67 (inactive)
same,parasite load remaining,[1],45.1% (inactive) and 43.8% (inactive) and 9.3% (inactive)
same,viability,[1],77.3% and 59.6% and 86.4%
same,nuclear beta-catenin stimulation,[2]; at 10 µM,4.8% (inactive)
same,nuclear beta-catenin stimulation,"[2]; stimulation, at 2 µM",1.5%
same,insulin secretion stimulation,[3],2.6% (inactive)
same,viability decrease,[4],101% (active)
same,tube area decrease,[5],110% (active)
same,GLP1 secretion stimulation,[6],45.8% (active)
same,inhibition of viability,[7],102% (active)
same,viability decrease (inhibition),[8],141% (active)
same,viability decrease (inhibition),[9],104% (active)
same,inhibition,[10],1.36% (inactive)
same,red/green cell ratio (normalised),[18],0.91 (inactive)
same,normalised cell number,[18]; [23],1.1
same,normalised cell number,[18]; [24],1
same,activity remaining,[11],106% (inactive)
same,fold change,[12]; stronger effect = lower value,0.925 (inactive) and 0.946 (inactive) and 1.1 (inactive)
same,fold change,[12]; [20],1.29 and 0.637 and 1.2
same,cell count,[12]; [21],6020 and 7170 and 8360
same,cell count,[12]; [22],6500 and 7580 and 7600
same,z-score,[19]; [25],-0.246 (inactive) and 0.0301 (inactive)
same,z-score,[19]; [26],-0.177 and -0.00115
same,remaining NAD,[13],10 nM (inactive)
same,luciferase signal,[14],44 AU (inactive)
COP(=S)(OC)Oc1ccc(SC)c(C)c1,nuclear beta-catenin stimulation,[2]; at 10 µM,1.4% (inactive)
same,nuclear beta-catenin stimulation,"[2]; stimulation, at 2 µM",1.3%
same,insulin secretion stimulation,[3],-2.2% (inactive)
same,viability decrease,[4],16.1% (inactive)
same,tube area decrease,[5],13.4% (inactive)
same,GLP1 secretion stimulation,[6],-0.1% (inactive)
same,inhibition of viability,[7],-20.4% (inactive)
same,viability decrease (inhibition),[8],89.6% (active)
same,viability decrease (inhibition),[9],8.15% (inactive)
same,inhibition,[10],9.75% (inactive)
same,red/green cell ratio (normalised),[18],0.97 (inactive)
same,normalised cell number,[18]; [23],1.03
same,normalised cell number,[18]; [24],1
same,activity remaining,[11],92.7% (inactive)
same,fold change,[12]; stronger effect = lower value,0.917 (inactive)
same,fold change,[12]; [20],0.928
same,cell count,[12]; [21],9260
same,cell count,[12]; [22],10100
